Measured values as given in PubChem BioAssay (Tox21).
Where “and” joins values, the source holds several entries; their conditions need not be identical. Equal values may be shown once. Inconclusive results are not listed. Entries that show only a call come without a potency. Calls of active or inactive are those of the source. Calls follow the shape of the dose curve; as a rule, active = well fitted cell-killing curve with a large enough effect in the repeat runs; inconclusive = weak or mixed curves, or effect the other way; inactive = no such curve, though single readings can be large or run the other way.
Potency is read from the fitted curve at half-maximal effect.

Assay: qHTS assay to identify small molecule antagonists of the glucocorticoid receptor (GR) signaling pathway - cell viability counter screen (AID 720693); also: nearly all actives have a fitted effect of over 55% in size
Settings: GR-bla HeLa viability, CellTiter-Glo luminescence, 18 h, with 5 nM dexamethasone present; series mostly up to 58.5 µM; viability change, negative = cytotoxic: at the top concentration
From the text: National Center for Advancing Translational Sciences [NCATS]
NIH Chemical Genomics Center [NCGC]
U.S. Environmental Protection Agency [EPA]
National Institutes of Environmental Health Sciences [NIEHS]
National Toxicology Program [NTP]
U.S. Food and Drug Administration [FDA]
The Glucocorticoid receptor (GR) is one of the members of the nuclear receptor family of ligand-dependent transcription factors. GR plays a critical role in carbohydrate, protein and lipid metabolisms and programmed cell death. CellSensor GR-bla HeLa cell line (Invitrogen) contains a beta-lactamase reporter gene under the control of the glucocorticoid response element stably integrated into HeLa cells, a cervical cancer cell line that expresses glucocorticoid receptor. The activation of the reporter gene under culture conditions can be detected by fluorescence intensity. This cell line has been used to screen the Tox21 10K compound library and to identify the compounds that inhibit the GR signaling. The cytotoxicity of the Tox21 compound library against the GR-bla HeLa cell line was tested in parallel by measuring the cell viability using CellTiter-Glo assay in the same wells.
Tox21 Assay Protocol Summary:
The GR-bla HeLa cells were dispensed at 1500 cells/5 ul/well in 1536-well black wall/clear bottom plates using a Multidrop Combi (ThermoFisher Scientific, Waltham, MA) dispenser. After the assay plates were incubated at a 37 C/5% CO2 incubator for 4 hours, 23 nL of compounds dissolved in DMSO, positive controls or DMSO only was transferred to the assay plate by a pintool station (Kalypsys, San Diego, CA), followed by addition of 1 uL of dexamethasone (5 nM, final concentration in the well). The plates were incubated at 37 C for 18 hours. After 1 uL of LiveBLAzerTM B/G FRET substrate was added using a Flying Reagent Dispenser (Aurora Discovery, San Diego, CA), the plates were incubated at room temperature (RT) for 2 hours, and fluorescence intensity was measured by an Envision plate reader (PerkinElmer, Shelton, CT). After measurement of bla assay, 3 ul CellTiter-Glo (Promega, Madison, WI) was added to measure the cytotoxicity and the plates were then incubated at RT for 30 min. The luminescence was measured using a ViewLux (Perkin Elmer) plate reader.
With `Oc1ccccc1-c1ccccc1` the Potency was “inactive”.
With `CC(Cl)(Cl)C(=O)O` the Potency was “inactive”.
In the case of `Nc1ccccc1`, the Potency is reported as “inactive”.
With `CN(C)[C@@H]1C(=O)C(C(N)=O)=C(O)[C@@]2(O)C(=O)C3=C(O)c4c(O)cccc4[C@@](C)(O)[C@H]3[C@H](O)[C@@H]12` the Potency was “inactive”.
With `Cc1cc(Cl)ccc1N` the Potency was “inactive”.
In the case of `O=C(O)CCl`, the Potency is reported as “inactive”.
In the case of `CCCC[n+]1ccc(C)cc1`, the Potency is reported as “inactive”.
With `O=c1[nH]c(=O)n(Cl)c(=O)n1Cl` the Potency was “inactive”.
With `O=[N+]([O-])c1ccccc1O` the Potency was “inactive”.
In the case of `CCC(=O)C(CC(C)N(C)C)(c1ccccc1)c1ccccc1` (stereo not given), the Potency is reported as “inactive”.
In the case of `CCC[N+]1(C)CCCC1`, the Potency is reported as “inactive”.
In the case of `O=c1nc(O)n(Cl)c(=O)n1Cl`, the Potency is reported as “inactive”.
In the case of `CCCC[n+]1ccccc1C`, the Potency is reported as “inactive”.
In the case of `CCCCn1cc[n+](C)c1C`, the Potency is reported as “inactive”.
In the case of `CCOP(=S)(OCC)Oc1ccc2c(C)c(Cl)c(=O)oc2c1`, the Potency is reported as “inactive”.
In the case of `Cc1cc(-c2ccc(N)c(C)c2)ccc1N`, the Potency is reported as “inactive”.
With `Nc1ccc(Cl)cc1` the Potency was “inactive”.
For `CNC`, the Potency was “inactive”.
For `CCCC[N+]1(C)CCCC1`, the Potency was “inactive”.
In the case of `CC[N+](CC)(CC)CC`, the Potency is reported as “inactive”.
With `O=C(O)C(Cl)(Cl)Cl` the Potency was “inactive”.
For `CCCC[n+]1ccccc1`, the Potency was “inactive”.
In the case of `CCCC[N+]1(C)CCCCC1`, the Potency is reported as “inactive”.
For `Nc1ccc(-c2ccc(N)c(Cl)c2)cc1Cl`, the “viability change, negative = cytotoxic” value was -24% (inactive).
In the case of `COCC(=O)N(c1c(C)cccc1C)C(C)C(=O)OC` (stereo not given), the Potency is reported as “inactive”.
For `O=C(O)c1nc(Cl)ccc1Cl`, the Potency was “inactive”.
With `CCCn1cc[n+](C)c1` the Potency was “inactive”.
For `C1CCC(NC2CCCCC2)CC1`, the Potency was “inactive”.
In the case of `Cc1cc(Cl)ccc1OCC(=O)O`, the Potency is reported as “inactive”.
For `CC[n+]1ccccc1`, the Potency was “inactive”.
With `CC(=O)O` the Potency was “inactive”.
In the case of `COc1ccc(N)cc1`, the Potency is reported as “inactive”.
With `O=[N+]([O-])O` the Potency was “inactive”.
For `CCCCn1cc[n+](C)c1`, the Potency was “inactive”.
In the case of `Nc1ccc(-c2ccc(N)cc2)cc1`, the Potency is reported as “inactive”.
For `O=P1(N(CCCl)CCCl)NCCCO1` (stereo not given), the Potency was “inactive”.
For `CCCCCCCCCCn1cc[n+](C)c1`, the Potency was 49.5 µM (active) and 40 µM (active) and 48.9 µM (active).
In the case of `C[N+](C)(C)Cc1ccccc1`, the Potency is reported as “inactive”.
With `CCCCCCCCCCCC(=O)O` the Potency was “inactive”.
In the case of `CCn1cc[n+](C)c1C`, the Potency is reported as “inactive”.
